Assay outcomes (PubChem)
KCNQ2 pot = potentiators of rat KCNQ2 potassium channel. actives 0.54% (n = 310,000). B-score at 10 µM. Potassium voltage-gated channel subfamily KQT member 2 (Rattus norvegicus), O88943. AID 2239, 2010. CHO-K1 KCNQ2, FluxOR thallium flux fluorescence; stronger effect = higher value;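 active = fluorescence ratio B-score at least 3 SD of library B-scores, with initial fluorescence B-score within 3 of them, cut at about 5.3 in these data; same plate scores as AID 2156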;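 also: B-score of peak minus minimum over baseline fluorescence ratio after K+ and Tl+ stimulus; positive B-score means potentiation of KCNQ2 with more thallium influx and brighter signal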
KCNQ2 inh = rat KCNQ2 potassium channel inhibitors, primary screen, cell-based, CHO-K1, FluxOR thallium flux, B-score | Potassium voltage-gated channel subfamily KQT member 2 (Rattus norvegicus), O88943 | 20 min; stronger effect = lower value | B-score at 10 µM | actives 1.1% (n = 310,000);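 active = fluorescence ratio B-score at most minus 3 library SDs, with starting brightness B-score within 2 library SDs, cut at about -5.5 in these data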
An asterisk follows results filed as active; i = inactive; · = not tested or not shown. An excerpt weighted towards active compounds, which were near 1.6% of everything screened.

SMILES | KCNQ2 pot | KCNQ2 inh
O=c1c2c3c(sc2ncn1/N=C/c1ccc([N+](=O)[O-])o1)CCCC3 | · | i
O=C(Nc1cccc(C(=O)O)c1)/C(=C\c1ccccc1)NC(=O)c1cccc2ccccc12 | 1.2 | i
COc1ccc(CCN2C(=O)CSC2c2ccc(F)cc2)cc1 (configuration not stated) | 0.53 | i
Cc1ccc(C(=O)Nc2ccnc(-c3cccnc3)n2)cc1 | 0.05 | i
COc1ccc(C(CCNCc2ccccc2)c2ccc(F)cc2)cc1 (configuration not stated) | · | i
CCCCCc1ccc(C(=O)CCCC)c(=S)[nH]1 | 8* | i
O=C(O)CCC(=O)Nc1ccc(/C=C/C(=O)C2CC2)cc1 | · | i
O=C(CCC1CCCC1)Nc1ccccc1-c1ccccc1 | 23* | i
CCc1ccc2c(c1)C1(NN=C(c3cccc4ccccc34)S1)C(=O)N2 (configuration not stated) | -14 | -14*
CCN(CC)C(=O)c1sc2nc(-c3cccs3)cc(-c3ccc(Cl)cc3)c2c1N | -6.9 | -6.9*
CCCCn1c(=N)n(CC(O)COc2ccccc2)c2ccccc21 (configuration not stated) | 1 | i
COc1ccc(-c2nnc(Nc3nc4c(OC)cccc4s3)o2)c(OC)c1 | 0.68 | i
COc1ccc(CNCC(O)(c2ccc(Cl)cc2)c2ccc(Cl)cc2)cc1OC | · | i
Clc1ccc(OCCN2CCN(c3ncnc4sccc34)CC2)cc1 | -6 | -6*
Cc1ccc(N(CC(=O)N2CCN(c3ccccc3F)CC2)S(=O)(=O)c2c(C)noc2C)cc1 | · | i
Cc1nc2sc3c(c2c(=O)[nH]1)CCCCC3 | · | i
CCC(=O)N1CCc2cc(S(=O)(=O)CCC(=O)N(C)c3ccc(OC)cc3)ccc21 | 2.1 | i
C=CCN(c1ccccc1)S(=O)(=O)c1cccc(C(=O)NCC(c2ccc(F)cc2)N2CCOCC2)c1 (configuration not stated) | -6 | -6*
CCOC(=O)Cn1nc(-c2ccccc2)nc1-c1ccccc1 | · | i
COC(=O)c1ccc2c(c1)C(C)(C)C(/C=C/c1ccc(O)cc1)=[N+]2C | · | i
CCOC(=O)CSC1=C(C#N)C(c2ccc3c(c2)OCO3)CC(=O)N1 (configuration not stated) | 0.26 | i
COc1ccc(C(=O)NCCC2=CCCCC2)cc1 | · | i
CCC1(CC)C(=O)C2=C3C1[C@H](C(=O)OC)C=C(C(=O)OC)C[C@H]3[C@H]1C(=O)N(CC(=O)OC)C(=O)[C@H]1[C@H]2C (some centres not stated) | · | i
COC(=O)C1CCN(C(=O)C2CCN(C(=O)[C@@H](NS(=O)(=O)c3ccc(C)cc3)C(C)C)CC2)CC1 | · | i
COc1cc(/C=C/c2ccc3cccc(O)c3n2)cc(Br)c1OC | · | i
SMILES | KCNQ2 pot | KCNQ2 inh
CCCCCC(=O)Nc1cccc2ccccc12 | 5.7* | i
Cc1nn(C(=O)CCCC(=O)NCc2ccccc2)c2ccccc12 | · | i
CCSc1ncc(/C=N/Nc2ccc(F)cc2)n1C | -8.5 | -8.5*
CCOc1cccc(CNCCO)c1OCc1ccc(Cl)cc1Cl | 1 | i
Cc1ccc(C)c(N(CC(=O)NC2CCCC2)C(=O)c2oc(C(C)(C)C)cc2C)c1 | -6.6 | -6.6*
Oc1ccc(-c2nc3ccccn3c2NCc2ccco2)cc1 | -5.8 | -5.8*
CC(C)CCN1CC(=O)N2Cc3[nH]c4ccccc4c3C[C@H]2C1=O | -7.2 | -7.2*
CCOc1ccc(C2=NNC(c3cccnc3)=Nc3ccc(OC)cc32)cc1 | · | i
Cc1ccc(N(C)S(=O)(=O)c2cccc(C(=O)NCC(c3cccs3)N3CCOCC3)c2)cc1 (configuration not stated) | -6.8 | -6.8*
Cc1ccc(NC(=O)c2nc(S(=O)(=O)Cc3ccccc3)ncc2Cl)cc1 | 0.15 | i
COc1ccccc1N1CCN(C(=O)c2ccc3[nH]c(C)c(C)c3c2)CC1 | · | i
O=C(CNCc1ccccc1)Nc1cccc(Cl)c1Cl | -6 | -6*
O=C(NCC1CCCN1S(=O)(=O)c1ccccc1)C(=O)NC1CC1 (configuration not stated) | · | i
O=C(NC1CCCC1)C(c1ccccc1)N(C(=O)c1csnn1)c1ccccc1F (configuration not stated) | 0.47 | i
COc1cccc(-c2nn(-c3ccc(C)cc3)cc2C(=O)NCC(c2cccs2)N2CCOCC2)c1 (configuration not stated) | -6.9 | -6.9*
Nn1cnc2cc3ccccc3cc2c1=O | · | i
COc1cccc(/C=C/c2n[nH]c(=O)c(C#N)c2C)c1 | · | i
CCOC(=O)C1=C(C)N=c2s/c(=C/c3ccccc3)c(=O)n2C1c1ccc(OC)c(OC)c1 (configuration not stated) | · | i
O=[N+]([O-])c1cccnc1SCc1ccccc1 | 0.01 | i
c1ccc(CSc2nnc(-c3ccco3)n2Cc2ccco2)cc1 | · | i
